Source: PubChem
IL1B secr inh: inhibitors of inflammasome signaling (IL-1 beta secretion) | activity change, % at 57.5 µM | THP-1 LPS/ATP IL-1B secretion, AlphaLISA, 16 h; hits give low values | 360,000 tested, 4.7% active; in the data active means activity change below about -50%; inconclusive means mostly about -30% to -49%
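Secreted IL-1B measured by AlphaLISA bead assay after 16 h compound exposure of THP-1 cells; compounds (final up to 57.5 uM) added 1 h before LPS (250 ng/mL) and ATP (1.25 mM) stimulation; lower signal means less secretion.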
HT1080-NT tox: kills 2HG-producing HT-1080-NT fibrosarcoma cells. HT-1080-NT fibrosarcoma viability, CellTiter-Glo ATP luminescence, 48 h. 360,000 tested, 1.6% active. Potency, µM (highest dose often 46.1 µM), usual class: cytotoxic. AID 686970;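 further: NT is the 2HG producing partner of a matched IDH1 knockdown line; nearly all actives have a fitted effect of over 55% in size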
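Viability of the 2HG-overproducing fibrosarcoma line after 48 hours of compound exposure at 37 degrees C was determined by luminescence with CellTiter-Glo, and concentration-effect curves were then fitted and categorized.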
HT1080 IDH1KD tx: HT-1080 IDH1 knockdown cell toxicity (counter line). AID 686971. 360,000 tested, 2% active. HT-1080 IDH1 knockdown viability, ATP luminescence, 48 h. Potency, µM (doses to about 46.1 µM), actives largely listed as cytotoxic
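% activity derives from luminescence (CellTiter-Glo), normalised to DMSO and no-cell wells. HT-1080-IDH1KD cells, 750/well, had 48 h compound exposure at 37 °C.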
DT40 TDP1 no CPT: qHTS for Inhibitors of human tyrosyl-DNA phosphodiesterase 1 (TDP1): qHTS in cells in absence of CPT | DT40 Tdp1-/- hTDP1 cells, no CPT, ATP luminescence, 48 h | Potency, µM (highest dose often 46.2 µM), actives largely listed as inhibitors | 420,000 tested, 15% active | AID 686978, 2013; further: nearly all actives have a fitted effect of over 55% in size
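Chicken DT40 Tdp1-/- cells stably complemented with human TDP1 were seeded at 400 cells/well with DMSO in place of 20 nM camptothecin. After compound pinning, cells grew at least 48 hr at 37 °C; viability read by CellTiter-Glo luminescence.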
TDP1 cell CPT: growth inhibition of DT40 Tdp1-/-;hTDP1 cells with camptothecin (screen for TDP1 inhibitors); chicken DT40 Tdp1-/-;hTDP1 cells + 20 nM CPT, ATP luminescence, 48 h; Potency, µM (highest dose often 46.2 µM), hits mostly inhibitors; 420,000 tested, 12% active; AID 686979; further: nearly all actives have a fitted effect of over 55% in size
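Chicken DT40 Tdp1-/- cells stably complemented with human TDP1 were seeded at 400 cells/well in medium containing 20 nM camptothecin, exposed to pin-transferred compounds, and grown at 37 °C for at least 48 hr. Viability was read as ATP luminescence.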
A number is an active result; - = inactive; ? = inconclusive; . = no result shown; [ ] = another dose, or the depositor's remark. Compounds with a hit are over-represented: about 19% of the library has one in this group of screens. Unless noted, the call rests on the fitted dose curve; in most records, active means well fitted curve in the direction sought with a large enough effect; inconclusive means small, poorly fitted or top-dose-only effect, or another doubt; inactive means no such curve, though single readings can be large; an effect the other way counts as inactive or inconclusive.

SMILES | IL1B secr inh | HT1080-NT tox | HT1080 IDH1KD tx | DT40 TDP1 no CPT | TDP1 cell CPT
Cc1cn2c(=O)c3ccccc3nc2n2c(=O)c3ccccc3nc12 | . | . | . | -[9.04 µM] | -[9.04 µM]
O=C(COC(=O)c1cnccn1)Nc1cccc(F)c1 | - | - | - | - | -
CCC(=O)Nc1nnc(SCC(=O)NCC2CCCO2)s1 (stereo unspecified) | - | ? | ? | 0.29µM | -
CC(/C=C/c1cccc([N+](=O)[O-])c1)=N\NC(=O)c1ccncc1 | - | - | - | 23.1µM | ?
O=C(NCCc1ccc(Cl)cc1)c1nc(-c2cccc(F)c2)n2c1CCCCC2 | . | . | . | 9.2µM | 18µM
CCOc1ccc(N(CC(=O)NC2CCCCC2)C(=O)CCC(=O)Nc2cc(C)ccn2)cc1 | - | - | - | ? | -
CCOC(=O)c1ccc(NC(=O)Nc2cccc(OCc3cc(=O)n4ccc(C)cc4n3)c2)cc1 | . | . | . | ? | -
Cc1cccc(C)c1N1C(=O)CC(Sc2ccccc2N)C1=O (stereo unspecified) | - | - | - | ? | ?
Cc1ccc(CN(Cc2ccco2)C(=O)c2oc3c(C)c(C)ccc3c2C)cc1 | . | . | . | 23µM | ?
Cc1nn(C(C)C(=O)NC2CCC(C)CC2)c(=O)c2nn(-c3ccccc3)c(C)c12 (stereo unspecified) | - | - | - | - | -
COc1ccc(-c2sc3ccc(N4CCOCC4)cc3c2-c2ccc(O)cc2)cc1 | - | - | - | ? | ?
CCOC(=O)C1=C[C@@H](CC)N(S(=O)(=O)c2ccc([N+](=O)[O-])cc2)[C@H]1c1ccccc1 | - | - | - | ? | 21µM
CC(C)=CCC/C(C)=C/CNC(=O)C[C@H]1C[C@H](C(=O)N2CCOCC2)[C@@]2(C)c3[nH]c4ccc(Cl)cc4c3CCN2C1=O | -65 | - | - | ? | 23µM
CC1=NNC(=O)c2ccccc2O1 | - | - | - | - | -
Cc1cccc(NC(=O)CN2CCN(C(=O)c3cncn3-c3ccc(F)cc3)CC2)c1C | - | - | - | - | -
CN(C)/C=C/C(=O)c1cccc(Cl)c1 | ? | - | - | - | -
O=C(Nc1nc(-c2ccc(Cl)s2)cs1)c1ccncc1 | - | - | - | 9.2µM | 9.2µM
CCOC(=O)c1ccc(S(=O)(=O)NNC(=O)c2cccc(N(C)C)c2)cc1 | -141 | - | - | - | -
Cc1ccc(NC(=O)Cn2nc(C(F)(F)F)c3c2CCCC3)cc1C | . | . | . | - | ?
CCc1nc2ccc(C(=O)N(C)Cc3ccco3)cn2c1N(C)CCCc1ccccc1 | ? | ? | ? | 16µM | 16µM
Cc1cccc(NC(=O)c2cc(=O)c3ccccc3o2)c1 | - | - | - | ? | -
CC(=O)c1ccc(OCc2cc(C(=O)N3CCC(c4ccncc4)CC3)no2)cc1 | - | 18µM | 23µM | 5.8µM | 12µM
O=S(=O)(Cc1ccccc1)N=Nc1c(O)[nH]c2ccc(Br)cc12 | - | - | - | 18.4µM | 13µM
C=CCN1C(c2ccc(Br)cc2)=CS/C1=C(\C#N)c1nnc(N2CCOCC2)n1-c1ccccc1 | -73.4 | - | - | - | ?
CCSc1nc2ccccc2n1C(=O)/C=C/c1ccc(OC)c(OC)c1 | -102.5 | 8.2µM | 5.8µM | 3.26µM | 4.11µM
SMILES | IL1B secr inh | HT1080-NT tox | HT1080 IDH1KD tx | DT40 TDP1 no CPT | TDP1 cell CPT
CCOC(=O)c1c(NC(=O)c2ccc(N3C(=O)[C@@H]4[C@H](C3=O)[C@H]3C=C[C@@H]4C3)cc2)sc2c1CC(C)CC2 (stereo partly specified) | -81.5 | - | - | 1.16µM | -
Cc1ccc(Cn2c(SCc3ccc(C(=O)NC4CCCCC4)cc3)nc3ccncc32)cc1 | . | . | . | 21µM | ?
C=C[C@H]1C(C(=O)OCC)=CC[C@@H](c2ccccc2)N1S(=O)(=O)c1ccc(C)cc1 | - | - | - | 21µM | 23µM
COC(=O)C[C@@H]1C[C@H]2c3cc(NC(=O)CC4CC4)ccc3O[C@H]2[C@@H](CO)O1 | - | - | - | - | -
COC(=O)[C@]12CCCCC=C1N(Cc1ccccc1)C(=O)[C@H](CC(=O)NCCCCc1ccccc1)C2 | - | ? | ? | ? | 23µM
CC(=O)Nc1cc(-c2cccc(C)c2)cn2c(-c3ccc(S(C)(=O)=O)cc3)cnc12 | -57 | - | - | 12µM | 15µM
COc1ccc2cc3c(N)nn(C(=O)Cc4ccccc4OC)c3nc2c1 | -60 | - | - | 9.2µM | 9.2µM
COc1ccccc1C(=O)OCC(=O)NC1CCCC1 | - | ? | - | - | -
COC(=O)c1cn(C(=O)c2ccc(C)cc2)c2ccccc12 | - | - | - | 16µM | 18µM
Cc1ccccc1C(=O)N1CCC(C(=O)Nc2ccc(F)cc2)CC1 | - | - | - | - | -
CCN(CC)S(=O)(=O)c1cccc(C(=O)N[C@H](C(=O)OCC(=O)NC(=O)NC)C(C)C)c1 | - | - | - | - | -
NNC(=O)/C(=C\c1ccco1)NC(=O)c1ccco1 | - | 15µM | ? | - | -
CC(C)NC(=O)N1[C@H](c2cccs2)[C@@H](C)C(=O)[C@@H](C)[C@@H]1c1cccs1 | . | . | . | ? | 14.6µM
O=S(=O)(N[C@H](CO)c1ccccc1)c1ccc(Br)cc1F | - | - | - | - | -
CC(C)NS(=O)(=O)c1ccc(OCC(=O)N2CCN(c3ccccc3F)CC2)cc1 | . | . | . | 15µM | ?
CC1C(=O)N(Cc2cn(Cc3ccco3)nn2)CCS(=O)(=O)N1Cc1ccc(-c2ccc(F)cc2)cc1 (stereo unspecified) | - | - | - | ? | ?
CCn1c(CSc2nc3ccccc3s2)nc2ccccc21 | - | - | - | 16.4µM | ?
COC(=O)CCC/C=C1/SCC(NC(=O)c2ccccc2)C1=O (stereo unspecified) | - | - | - | 16µM | 26µM
COc1cccc(C(=O)N2CCc3c(C(=O)NC(C)c4ccco4)c(OC)cc(=O)n3CC2)c1OC (stereo unspecified) | . | . | . | - | -
Nc1[nH]c(C(=O)c2ccccc2)c(-c2ccccc2Br)c1C(=O)NCc1ccc(-c2ccccc2)cc1 | - | - | - | 11.6µM | 23.1µM
Cc1ccccc1OCC(O)CN1CCN(CC(O)COc2ccccc2C)C(C)C1 (stereo unspecified) | -63 | 26µM | ? | 16µM | ?
Cc1cc(C)c(/C=C/c2onc(C)c2S(=O)(=O)N2CCC(C(=O)Nc3ccc(Cl)c(C(F)(F)F)c3)CC2)c(C)c1 | . | . | . | 5.8µM | 4.1µM
C=CC[C@@H](CC(=O)N(CCO)Cc1ccccc1)C(=O)NCCOC(=O)[C@H](CC=C)CC(=O)OC(C)(C)C | - | - | - | ? | ?
CCc1c(C)nc2ncnn2c1N1CCCC(C(=O)Nc2ccc(NC(C)=O)cc2)C1 (stereo unspecified) | - | - | - | - | -
CCn1c2ccccc2c2cc(NC(=O)c3ccc(Br)o3)ccc21 | ? | - | - | ? | ?
COc1cccc(-n2cnc3c(sc4nc(N5CCOCC5)c5c(c43)CCCC5)c2=O)c1 | -54.4 | - | - | 18.4µM | ?
COc1ccc(C)cc1NC(=O)N1CCN(c2nnc(C)c3c(C)n(-c4ccccc4)nc23)CC1 | . | . | . | - | -
O=C(NCC1CCCC(CNC(=O)Nc2ccc(Cl)cn2)C1)Nc1ccc(Cl)cn1 (stereo unspecified) | -83 | ? | ? | ? | ?
